tim23-1 inh = inhibits growth of tim23-1 mutant yeast | S. cerevisiae tim23-1 growth, BacTiter-Glo luminescence, 24 h | inhibition, % at 20 µM | 330,000 tested, 1.3% active | AID 463212;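 active means growth inhibition of the mutant yeast at or above 50%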;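 further: temperature-sensitive mutant grown at 25 °C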
TIM10 inh = growth inhibitors of TIM10 yeast strain; S. cerevisiae TIM10 strain growth, BacTiter-Glo luminescence, 24 h; inhibition, % at 10 µM; 330,000 tested, 1.4% active; AID 463195;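 active means inhibition of 40% or more at the single tested concentration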;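 further: wild-type TIM10 isogenic control strain grown at permissive 25 °C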
tim10-1 inh = inhibits growth of tim10-1 mutant yeast | S. cerevisiae tim10-1 ts strain growth, BacTiter-Glo, 24 h | inhibition, % at 20 µM | 330,000 tested, 2.2% active | AID 463190;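 active means inhibition of at least 40%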;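 further: mutant grown at 25 °C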
NLRP3 yeast inh = inhibitors of NALP3 inflammasome in yeast. Yeast reconstituted NLRP3/ASC/caspase-1, beta-gal luminescence, 24 h. inhibition, % at 10 µM. 330,000 tested, 0.39% active. AID 2825;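 active means inhibition of 50% or more; inactive means inhibition below 50%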
SKKanGAS inh = blocks kanamycin growth of S. pyogenes SKKanGAS strain; BacTiter-Glo, 6 h; 300,000 tested, 1.3% active; inhibition, % at 7.5 µM;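 active means mean replicate score, as percent of positive control median, at least 50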;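 further: strain carries kanamycin resistance gene driven by streptokinase promoter and grows in 40 µg/ml kanamycin; loss of luminescence reflects streptokinase promoter inhibition or plain growth inhibition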
PfHsp90 yeast 2 = growth inhibition of yeast expressing Plasmodium Hsp90. inhibition, % at 9.4 µM. S. cerevisiae expressing PfHsp90, BacTiter-Glo ATP, 48 h; yeast lacking PDR1 and PDR3 efflux regulators. 310,000 tested, 0.32% active;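 active means every replicate shows inhibition above about 80%, whatever the replicate mean, limit read from the data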
tim10-1 confirm = tim10-1 yeast growth inhibition, confirmed. shares compounds with tim10-1 inh. 7,400 tested, 56% active. AID 463213. inhibition, % at 20 µM. S. cerevisiae tim10-1 ts strain growth, BacTiter-Glo, 24 h;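 active means inhibition of yeast growth at or above a set limit in either of two repeat tests at 20 µM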;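 further: tim10-1 mutant grown at permissive 25 °C to find synthetic lethal compounds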
TIM10 conf = TIM10 yeast growth inhibition, confirmed | 4,600 tested, 63% active | AID 463215 | S. cerevisiae tim10 strain growth, BacTiter-Glo luminescence, 24 h | inhibition, % at 10 µM | shares compounds with TIM10 inh;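 active means inhibition of yeast growth at or above a set limit in either of two replicates at 10 µM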; further: this counterscreen used the strain with wild-type TIM10
Numbers stand for hits; - = inactive; . = no result given. Hits are enriched below; roughly 4.6% of the tested compounds scored in any of these assays.

SMILES | tim23-1 inh | TIM10 inh | tim10-1 inh | NLRP3 yeast inh | SKKanGAS inh | PfHsp90 yeast 2 | tim10-1 confirm | TIM10 conf
CC(C)(C)c1cnnn1-c1ccc(NC(=O)c2ccc3c(c2)OCO3)cc1 | - | 42.0 | 43.8 | - | - | - | - | 33.8
O=S(=O)(c1ccccc1)N1CCC(O)(CSc2ccc(Cl)cc2)CC1 | - | 43.0 | 43.7 | - | - | - | 36.5 | -
CCn1nc(Cc2cccc3ccccc23)c(C#N)c1N | - | - | - | - | - | - | . | .
O=C(N/N=C/c1ccccc1Br)c1cccc(S(=O)(=O)N2CCOCC2)c1 | - | - | - | - | . | - | . | .
C[C@H]1CN([C@@H](C)CO)C(=O)c2cccc(NC(=O)c3ccc(-c4nccs4)cc3)c2O[C@@H]1CN(C)C(=O)NC1CCCCC1 | - | - | - | - | . | - | . | .
COc1ccc(C(=O)Nc2ccc(S(=O)(=O)N3CCCCC3)cc2)cc1 | - | 61.0 | 47.7 | - | - | - | 64.4 | 61.6
COc1ccc(C(=O)NC(=S)N(Cc2ccccc2)Cc2ccccc2)cc1 | - | 47.8 | 46.5 | - | 96.1 | - | 35.0 | 39.0
Cc1ccc(C(C)C)c(OCC(=O)Nc2sc3c(c2C#N)CC(C)(C)NC3(C)C)c1 | - | - | - | - | - | - | . | .
c1ccc(-c2nnc(-c3ccccn3)nc2NC2CCCCC2)cc1 | - | 67.4 | 46.8 | - | 104.2 | 103.3 | 35.5 | 63.4
O=C(COc1ccc(-c2ccccc2)cc1)N/N=C/c1ccccc1Br | - | - | - | - | - | - | . | .
O=C(NN=C1c2ccccc2-c2ccccc21)c1ccccn1 | - | 48 | 41 | - | - | - | - | 39
CCN1CCN(C(=O)C2CCC(=O)N(CCCN3CCCC3=O)C2)CC1 (configuration not stated) | - | - | - | - | - | - | . | .
O=c1c2ccccc2nc2c3ccccc3c(NCc3ccccn3)nn12 | - | 71 | 71 | - | . | - | 65 | 63
CCn1cnc2cc(NCc3ccc(C)cc3)ccc21 | - | - | - | - | - | - | . | .
CC[C@]12c3[nH]c4ccccc4c3CCN1C(=O)C(CC(=O)NCCCn1ccnc1)C[C@@H]2C(=O)N1CCN(C(=O)c2ccco2)CC1 (some centres not stated) | - | - | - | - | . | - | . | .
O=C(NNC(=O)c1ccc2c(=O)n3c(nc2c1)CCC3)c1cccc(Cl)c1 | - | - | - | - | - | - | . | .
O=C(CN1CCCc2ccccc21)Nc1cccc(S(=O)(=O)N2CCOCC2)c1 | - | - | - | - | . | - | . | .
Cc1c(C(=O)OCC(=O)N(C)Cc2ccccc2)oc2ccccc12 | - | - | - | - | . | - | . | .
COc1c(S(=O)(=O)n2nc(C)cc2C)ccc(Cl)c1Cl | - | 44 | 49 | - | - | - | 44 | 42
CCN(C[C@H]1N[C@@](Cc2ccccc2)(C(=O)OC)[C@H]2C(=O)N(C)C(=O)[C@@H]12)C(=O)Nc1ccccc1 | - | - | - | - | . | - | . | .
O=C1N/C(=C\c2ccc(O)cc2)C(=O)c2ccccc21 | - | 48 | 55 | - | - | . | 42 | 36
N/C(Cc1ccc(Cl)cc1Cl)=N\OC(=O)c1cccs1 | - | 85.7 | 73.1 | - | - | 82.9 | 37.3 | 85.9
COc1cccc(C(=O)N2CCN(C(=O)C3COc4ccccc4O3)CC2)c1 (configuration not stated) | - | - | - | - | - | - | . | .
O=C(CN1C(=O)NC2(CCOc3ccccc32)C1=O)NCC(F)(F)F (configuration not stated) | - | - | - | - | - | - | . | .
CCN(CC)S(=O)(=O)c1cccc(C(=O)Nc2cc(C)cc(C)c2)c1 | - | - | - | - | - | - | . | .
SMILES | tim23-1 inh | TIM10 inh | tim10-1 inh | NLRP3 yeast inh | SKKanGAS inh | PfHsp90 yeast 2 | tim10-1 confirm | TIM10 conf
Cc1cccc(NC(=S)NNC(=O)c2cc3c(s2)CCC(C)C3)c1C (configuration not stated) | - | 50.6 | 58.7 | - | - | - | 39.4 | 32.2
O=C1NCCOC(=O)[C@H](Cc2ccc(F)cc2)C/C=C\C[C@H]1CC(=O)N(CCO)Cc1ccccc1 | - | 47.1 | - | - | . | - | . | -
OC(c1ccccn1)(c1ccccn1)c1ccccn1 | - | - | - | - | - | - | . | .
COc1ccc(CN(CCC(C)C)S(=O)(=O)c2ccccc2Br)cc1 | - | - | - | . | . | - | . | .
Cc1cccc(OCC(=O)Nc2ccc(S(=O)(=O)Nc3onc(C)c3C)cc2)c1C | - | - | - | - | - | - | . | .
O=Cc1coc2c(ccc3ccccc32)c1=O | - | 58 | 41 | - | - | . | 34 | 78
N/C(Cc1ccc(Cl)cc1Cl)=N\OC(=O)Cc1cccs1 | - | 49.0 | 47.5 | - | - | - | 38.5 | -
CN(C(=O)c1cnc(N2CCN(c3ncccn3)CC2)c2ccccc12)c1ccc(Cl)cc1 | - | 52 | - | - | - | - | . | 28
Cc1c([N+](=O)[O-])c(C(=O)N2CCCC2)nn1C | - | - | - | - | - | - | . | .
COC(=O)c1ccc(COc2ccc(/C=C(\C#N)c3nc4ccccc4[nH]3)cc2OC)o1 | - | 53.5 | - | - | - | - | . | 33.3
Cc1ccc(-c2noc(CSc3nnc(-c4ccncc4)n3-c3ccc(C)cc3)n2)cc1 | - | 43 | - | - | - | - | . | 39
Cc1ccc(CN2C(=O)CSC2c2ccc(F)cc2)cc1 (configuration not stated) | - | - | - | - | - | - | . | .
Cc1ccc(C)c(N2CCN(C(=O)C3CCN(c4nc(C)cc(C)n4)CC3)CC2)c1 | - | - | - | - | - | - | . | .
c1ccc(C2Nc3ccccc3-c3nc4ccccc4n32)cc1 (configuration not stated) | - | 46.8 | 40.8 | - | - | . | - | 34.7
O=C(COc1ccccc1F)Nc1ccc(S(=O)(=O)NCc2ccco2)cc1 | - | 40.1 | 46.2 | - | - | - | 33.1 | -
O=C(CCCCl)NC(=S)Nc1cc(C(F)(F)F)ccc1N1CCOCC1 | - | 57.5 | 53.5 | - | - | - | 48.0 | 49.5
COc1cc(NC(=O)COc2cccc3c2OC(C)(C)C3)cc(OC)c1OC | - | - | - | - | . | - | . | .
COc1cccc(CNS(=O)(=O)c2c(C)nc3sccn3c2=O)c1 | - | - | - | - | - | - | . | .
CCOc1ccccc1NCc1cc(=O)oc2cc(C)c(O)cc12 | - | - | - | - | - | - | . | .
COc1cc2c(cc1OC)C(c1cc(Br)ccc1F)N(C(=O)CCl)CC2 (configuration not stated) | - | 45.2 | 41.5 | - | - | - | 40.4 | 43.1
Cc1ccc(C)c(NC(=O)C(=O)NCC2CCCN2S(=O)(=O)c2cccs2)c1 (configuration not stated) | - | - | - | - | - | . | . | .
CCOC(=O)c1sc(NC(=O)Cc2c(F)cccc2Cl)nc1C | - | 44 | 47 | - | - | . | 43 | 36
O=C(NC(=S)Nc1ccccc1N1CCOCC1)c1cccc([N+](=O)[O-])c1 | - | 43.9 | 44.0 | - | - | - | 34.8 | 42.9
CCN1/C(=C\C(=S)Nc2ccccc2)Sc2ccccc21 | - | 49.5 | 45.2 | - | - | - | - | 43.2

Bioassay records deposited in PubChem by several laboratories.
